Most compounds without a hit are left out; they make up all but 1.3% or so of the library.
Gli-Sufu block = blocks Gli-Sufu signaling in a luciferase reporter | Sufu-KO-LIGHT fibroblasts, Gli luciferase reporter luminescence | inhibition, % at 5 µM | actives 0.74% (n = 340,000) | AID 588413;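 active = inhibition above about 55%, limit read from the data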
SRC3 inh = inhibits human SRC3 coactivator. AID 588352. Q9Y6Q9. actives 0.17% (n = 360,000). HEK293 GAL4-SRC3 luciferase reporter, luminescence. inhibition, % at 3.6 µM;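 active = inhibition above a per-campaign cutoff, the mean of all compounds plus 3 SD, cut at about 60% in these data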;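 note: higher means less SRC3-driven luciferase light from the GAL4 reporter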
SRC2 inh = human SRC2 (NCOA2) inhibition; HEK293 GAL4-SRC2 luciferase reporter, luminescence; Q15596; inhibition, % at 9 µM; actives 0.17% (n = 370,000);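 active = inhibition above the mean inhibition of all tested compounds plus 3 SD, set per campaign, cut at about 52% in these data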
NR5A2 inv ag = inverse agonists of human LRH-1 (NR5A2); O00482; HEK293T StAR-luciferase reporter, LRH-1 transfected, 24 h; inhibition, % at 3.6 µM; actives 0.13% (n = 360,000); AID 602396;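 active = inhibition above the mean inhibition of all tested compounds plus 3 SD, cut at about 73% in these data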
COUP-TFII inh = NR2F2 (human) inhibition, primary screen; P24468; HEK293T NGFI-A luciferase reporter, luminescence; inhibition, % at 8.6 µM; actives 0.7% (n = 370,000);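 active = inhibition above a per-plate cutoff, mean inhibition of test wells between control levels plus 3 SD, cut at about 38% in these data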;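 note: cells cotransfected with COUP-TFII expression vector driving the NGFI-A reporter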
Target sequence (P24468 whole entry, looked up): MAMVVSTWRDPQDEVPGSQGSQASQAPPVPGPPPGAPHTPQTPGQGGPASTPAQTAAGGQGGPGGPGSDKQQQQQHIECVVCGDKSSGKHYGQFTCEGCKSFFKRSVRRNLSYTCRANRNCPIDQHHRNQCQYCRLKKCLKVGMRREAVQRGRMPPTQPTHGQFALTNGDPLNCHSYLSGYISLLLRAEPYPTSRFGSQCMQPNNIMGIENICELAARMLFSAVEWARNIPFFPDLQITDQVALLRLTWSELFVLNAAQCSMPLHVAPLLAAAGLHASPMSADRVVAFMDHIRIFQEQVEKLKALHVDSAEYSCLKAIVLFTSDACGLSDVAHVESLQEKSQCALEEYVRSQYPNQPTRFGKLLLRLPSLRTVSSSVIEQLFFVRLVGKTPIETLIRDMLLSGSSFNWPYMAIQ
NCOA1 inh = inhibitors of human steroid receptor coactivator 1 (SRC1); inhibition, % at 3.6 µM; HEK293 GAL4-SRC1 luciferase reporter, luminescence; actives 0.12% (n = 360,000); Q15788;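 active = inhibition above the campaign mean plus 3 SD, with each screening campaign given its own cutoff, cut at about 60% in these data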
VP16 Luc counter = counter-screen for COUP-TFII antagonists: inhibitors of VP16 | shares compounds with COUP-TFII inh | AID 687007 | HEK293 Gal4-VP16 luciferase reporter, luminescence | inhibition, % at 8.5 µM | actives 25% (n = 2,500); in the data active = inhibition above about 13%
COUP-TFII conf = confirmation of human COUP-TFII (NR2F2) inhibitors. shares compounds with COUP-TFII inh. HEK293 NGFI-A luciferase reporter, luminescence. inhibition, % at 8.5 µM. actives 45% (n = 2,500);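 active = mean inhibition over three repeats above a set limit taken from the earlier primary screen, cut at about 38% in these data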
Numbers stand for hits; 0 = inactive; - = no result shown; ! = a repeat was not active.

SMILES | Gli-Sufu block | SRC3 inh | SRC2 inh | NR5A2 inv ag | COUP-TFII inh | NCOA1 inh | VP16 Luc counter | COUP-TFII conf
COc1ccc(S(=O)(=O)N2CCN(CCOc3ccc(Br)cc3)CC2)cc1OC | 0 | 0 | 0 | 0 | 60.4 | 0 | 0 | 0
COCc1[nH]nc2c1C(c1ccc(C)cc1)N(Cc1ccccc1)C2=O (centres undefined) | - | - | 0 | - | 0 | - | - | -
Cc1ccc(Oc2cc([N+](=O)[O-])cc3c2C(=O)Nc2ccccc2O3)cc1 | 0 | 0 | 0 | 0 | 38 | 0 | 0 | 0
COc1cc(SC)ccc1C(=O)Nc1ncc(C)s1 | 0 | 0 | 53 | 0 | 48 | 0 | 0 | 0
CCOc1ccc(CN2CCN(S(=O)(=O)c3ccc(NC(C)=O)cc3)CC2)cc1 | 0 | 0 | 0 | 0 | 48 | 0 | 0 | 0
CCCCCCn1c(NCC)nc2c1c(=O)n(C)c(=O)n2C | 0 | 0 | 0 | 0 | 56.5 | 0 | 0 | 48.9
COc1cccc(C(=O)Nc2cccc(-c3nnc(-c4ccco4)o3)c2)c1 | 0 | 0 | 0 | 0 | 0 | 0 | - | -
Cc1sc(NC(=O)CCCC(=O)O)c(C(N)=O)c1-c1ccccc1 | 0 | 0 | 75 | 0 | 60 | 0 | 47 | 0
CCOC(=O)C1(Cc2ccc(Cl)cc2)CCN(C(=O)c2sc(C)nc2C)CC1 | 0 | 0 | 0 | 0 | 42 | 0 | 0 | 0
Cc1ccc(C)c(C(=O)OCC(=O)Nc2cccc(S(=O)(=O)N3CCCCC3)c2)c1 | - | 0 | 0 | 0 | 43.3 | 0 | 0 | 0
Cc1ccc(OCC(=O)NC(=S)Nc2ccccn2)c(Br)c1 | 0 | 0 | 0 | 0 | 50 | 0 | 0 | 0
CC1Cn2c(Cc3ccccc3)nnc2S1 (centres undefined) | - | 0 | 0 | 0 | 0 | 0 | - | -
Cc1cc(C)cc(C(=O)NC(=S)Nc2ccc(-c3cc4ccccc4oc3=O)cc2)c1 | 0 | 0 | 0 | 0 | 39 | 0 | 18 | 0
Fc1ccc(NC(=S)N2CCCN(c3ccc(C(F)(F)F)cn3)CC2)c(F)c1 | 0 | 0 | 0 | 0 | 63.6 | 0 | 0 | 63.5
O=C(NCCc1c[nH]c2ccccc12)OCc1cn(Cc2cccc(C(F)(F)F)c2)nn1 | - | - | 0 | - | 0 | - | - | -
CCOc1ccccc1C(=O)N1CCC(Oc2cccnc2)CC1 | - | - | 0 | - | 0 | - | - | -
O=C(c1ccc(F)cc1Cl)N(Cc1ccccn1)CC1CCCO1 (centres undefined) | - | - | 0 | - | 0 | - | - | -
COC(=O)c1ccc(NC(=O)c2nc(S(=O)(=O)Cc3cccc(C)c3)ncc2Cl)cc1 | 0 | 0 | 59.6 | 0 | 39.6 | 0 | 45.8 | 0
COc1ccc(C(=O)OCCCN(C)C2CN(Cc3cn(Cc4ccccc4C(F)(F)F)nn3)S(=O)(=O)C2)cc1OC (centres undefined) | - | - | 0 | - | 0 | - | - | -
CCC(C)[C@H](NC(=O)OC(C)(C)C)C(=O)N[C@@H](Cc1ccccc1)C(=O)OC (some centres undefined) | - | - | 0 | - | 0 | - | - | -
CC(=O)N1c2cc(S(=O)(=O)Nc3c(C)n(C)n(-c4ccccc4)c3=O)c(Br)cc2CC1C (centres undefined) | - | - | 0 | - | 0 | - | - | -
CC(C)C(C#CC1CC1)NCc1ccc2c(c1)OCO2 (centres undefined) | - | - | 0 | - | 0 | - | - | -
O=C(N/N=C/c1ccc([N+](=O)[O-])o1)c1ccc2c(c1)OCO2 | 0 | 0 | 67.0 | 0 | 53.9 | 0 | 45.1 | 44.4
Cc1ccc(-c2nc3ncccn3c2NC(=O)Nc2ccc(F)cc2)cc1 | - | - | 0 | - | 0 | - | - | -
O=C(c1ccccc1)c1c2c(cc3sc4ccccc4[n+]13)-c1cccc3cccc-2c13 | 76.0 | 0 | 0 | 0 | 48.6 | 0 | 0 | 57.3
SMILES | Gli-Sufu block | SRC3 inh | SRC2 inh | NR5A2 inv ag | COUP-TFII inh | NCOA1 inh | VP16 Luc counter | COUP-TFII conf
CC1CCN(c2ccc(-c3cccs3)nn2)CC1 | 0 | 0 | 62.1 | 0 | 45.1 | 0 | 19.9 | 42.5
CC(C)C[C@@H]1COc2cc(Br)ccc2S(=O)(=O)N1Cc1cn(Cc2ccccc2)nn1 | - | - | 0 | - | 0 | - | - | -
CCOC(=O)N1CCN(C(=O)c2ccc3c(c2)NC(=O)/C(=C\c2ccc(OC)c(OC)c2)S3)CC1 | 0 | 0 | 0 | 0 | 0 | 0 | - | -
CC(=O)Nc1ccc(Nc2nc(-c3cc4ccccc4oc3=O)cs2)cc1 | 0 | 0 | 0 | 0 | 40.0 | 0 | 0 | 0
COC(=O)c1c(NC(=O)CCCC(=O)O)sc(C)c1C | 0 | 0 | 0 | 0 | 0 | 0 | - | -
Cc1cc(S(=O)(=O)c2ccc(Cl)cc2)nc(S(=O)(=O)c2ccc(Cl)cc2)c1C#N | - | 0 | 0 | 0 | 44.7 | 0 | 55.8 | 62.1
CCOC(=O)c1ccc(NC(=O)C2CCCN(S(=O)(=O)c3ccc(F)cc3)C2)cc1 (centres undefined) | 0 | 0 | 0 | 0 | 64.5 | 0 | 0 | 0
COc1cc(-c2cnc3c(NC=O)cc(-c4cccc(C(F)(F)F)c4)cn23)cc(OC)c1OC | - | 0 | 0 | 0 | 40.6 | 0 | 0 | 0
COc1cc(-c2coc3c(C(=O)NCc4ccc(N(C)C)cc4)cccc23)ccc1O | - | 0 | 0 | 0 | 0 | 0 | - | -
O=C(CCl)Nc1ccc(C(=O)NCC2COc3ccccc3O2)cc1 (centres undefined) | - | - | 0 | - | 40 | - | 67 | 0
CC(C)CC[n+]1ccccc1/C=C/c1ccc(N(C)C)cc1 | 88 | 76 | 0 | 91 | 86 | 0 | 26 | 85
CN(C(=O)C(C)(C)C)c1ccc(OCC(=O)N2CCc3ccccc3C2)cc1 | 0 | 0 | 0 | 0 | 48 | 0 | 0 | 48
c1cc(-c2cnc3cccnn23)c2cccnc2c1 | - | 0 | 65.9 | 0 | 45.5 | 63.2 | 0 | 0
COc1ccc(NC(=O)CCOc2cc(C)ccc2C)cc1S(=O)(=O)N1CCCCC1 | 0 | 0 | 0 | 0 | 40.9 | 0 | 0 | 0
O=C(Nc1ccc(F)cc1F)N1CCCN(c2ccc(C(F)(F)F)cn2)CC1 | 0 | 0 | 0 | 0 | 0 | 0 | - | -
C/C(=C\C(=O)c1ccc(Br)cc1)NNC(=O)c1ccc(O)cc1 | 0 | 0 | 0 | 0 | 0 | 0 | - | -
C[C@@H]1COc2cccc(F)c2S(=O)(=O)N1C | - | - | 0 | - | 0 | - | - | -
CCCNC(=O)c1cn(CC)c2cc(N3CCN(C(=O)c4ccco4)CC3)c(F)cc2c1=O | 0 | 0 | 0 | 0 | 0 | 0 | - | -
CC1C/C(=C/c2ccncc2)C(=O)/C(=C/c2ccncc2)C1 (centres undefined) | 0 | 0 | 74 | 0 | 87 | 0 | 82 | 97
CC(C)=CC([C@]12C[C@H](CO)N[C@@H]1Nc1ccccc12)S(=O)(=O)c1ccccc1 (some centres undefined) | - | - | - | - | 0 | - | - | -
CC(C)C(Sc1nc(-c2ccccc2)cc(-c2ccccc2)c1C#N)C(=O)O (centres undefined) | 0 | 0 | 0 | 0 | 37.9 | 0 | 0 | 0
COc1ccc(-n2c(SCC(=O)Nc3cc(C)c(NC(=O)c4ccccc4)cc3OC)nnc2-c2ccccc2F)cc1 | - | - | 0 | - | 0 | - | - | -
